Bioassay records deposited in PubChem BioAssay by several laboratories.
LANA-H2B inh – blockers of LANA interaction with H2A/H2B – biochemical, FP readout, HTS, primary screen; Protein LANA1 (Human herpesvirus 8 type P (isolate GK18)), Q9QR71; cell-free LANA-H2A/H2B peptide, fluorescence polarization; inhibition, % (test concentration not listed); 0.6% of 320,000 active; in the data active = inhibition mostly above about 10%, no sharp cut-off; inactive = mostly below about 6.7%
Target sequence (Q9QR71 whole entry, looked up): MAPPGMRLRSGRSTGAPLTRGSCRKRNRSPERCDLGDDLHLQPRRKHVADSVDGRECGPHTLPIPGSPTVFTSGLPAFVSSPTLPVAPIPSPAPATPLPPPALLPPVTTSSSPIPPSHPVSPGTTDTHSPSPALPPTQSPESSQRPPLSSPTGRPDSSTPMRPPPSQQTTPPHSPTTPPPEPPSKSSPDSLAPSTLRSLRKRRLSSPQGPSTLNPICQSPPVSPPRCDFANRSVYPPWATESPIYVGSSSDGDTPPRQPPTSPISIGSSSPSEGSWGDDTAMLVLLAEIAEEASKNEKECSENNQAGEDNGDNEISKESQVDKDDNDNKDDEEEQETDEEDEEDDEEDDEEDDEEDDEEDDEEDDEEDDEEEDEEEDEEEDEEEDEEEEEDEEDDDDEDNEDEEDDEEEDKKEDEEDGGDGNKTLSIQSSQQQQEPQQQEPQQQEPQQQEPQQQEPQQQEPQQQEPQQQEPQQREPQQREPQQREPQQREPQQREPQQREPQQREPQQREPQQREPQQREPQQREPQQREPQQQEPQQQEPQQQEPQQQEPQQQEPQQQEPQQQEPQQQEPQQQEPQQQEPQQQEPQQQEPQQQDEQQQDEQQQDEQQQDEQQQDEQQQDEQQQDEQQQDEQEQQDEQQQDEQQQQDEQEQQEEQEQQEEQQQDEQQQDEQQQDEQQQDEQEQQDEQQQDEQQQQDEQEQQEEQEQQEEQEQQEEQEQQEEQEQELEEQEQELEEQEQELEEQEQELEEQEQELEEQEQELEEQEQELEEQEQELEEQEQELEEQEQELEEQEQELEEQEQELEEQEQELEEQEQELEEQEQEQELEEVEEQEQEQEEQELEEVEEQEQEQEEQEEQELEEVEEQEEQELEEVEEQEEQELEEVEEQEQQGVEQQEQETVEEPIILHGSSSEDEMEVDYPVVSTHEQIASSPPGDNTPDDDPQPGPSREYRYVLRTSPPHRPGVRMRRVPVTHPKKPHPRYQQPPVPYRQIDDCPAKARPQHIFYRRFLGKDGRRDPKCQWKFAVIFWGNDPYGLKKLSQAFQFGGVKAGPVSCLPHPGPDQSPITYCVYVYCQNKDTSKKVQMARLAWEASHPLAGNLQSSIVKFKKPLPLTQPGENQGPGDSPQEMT
rCAG RNA binder – binders of r(CAG) RNA repeats, primary screen, biochemical, fluorescence | r(CAG) RNA repeat, TO-PRO-1 dye displacement fluorescence | inhibition, % at 3 µM | 1.3% of 370,000 active | AID 651821, 2012;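 active = inhibition above the plate cutoff, the mean of all test compounds on that plate plus 3 SD, cut at about 35% in these data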;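 note: higher means more dye released from RNA so lower well fluorescence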
ALR inh – inhibitors of human ALR sulfhydryl oxidase, primary screen, biochemical, H2O2 detection, HRP-luminol luminescence, single point | FAD-linked sulfhydryl oxidase ALR (Homo sapiens), P55789 | purified ALR, DTT oxidation | inhibition, % (test concentration not listed) | 3.8% of 290,000 active;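 active = mean replicate inhibition above about 79%, with every replicate also reaching it, limit read from the data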
ABHD5 PLIN5 PPI – ABHD5-PLIN5 interaction inhibitors, primary screen, cell lysate, split luciferase complementation, luminescence; inhibition, % at 4 µM; AID 602281, 2012; Split G. princeps luciferase complementation, 4 h; 0.78% of 360,000 active; Perilipin-5 (Homo sapiens) + 1-acylglycerol-3-phosphate O-acyltransferase ABHD5 (Homo …;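 active = inhibition above the mean inhibition across every tested compound plus 3 SD, cut at about 22% in these data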
PRMT1 inh – PRMT1 methyltransferase inhibitors, primary screen, biochemical, fluorescence polarization | inhibition, % at 2.79 µM | recombinant PRMT1, activity-based probe fluorescence polarization | Protein arginine N-methyltransferase 1 (Homo sapiens), Q99873 | 1.3% of 370,000 active;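 active = inhibition above about 21% made by adding two undisclosed values, limit read from the data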
Rtt109 Vps75 – inhibitors of C. albicans Rtt109/Vps75 HAT, primary screen, biochemical, ThioGlo CoA-SH fluorescence, plate reader; inhibition, % at 34.9 µM; Histone acetyltransferase RTT109 (Candida albicans (strain SC5314 / ATCC MYA-2876)), …; purified Rtt109/Vps75, 4 h; 0.16% of 330,000 active;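 active = inhibition of at least 50% in every replicate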
Numbers stand for hits. An excerpt weighted towards active compounds, which were near 5.9% of everything screened.

What do the screens show for `O=c1cc(O)nc(SCc2ccc(Cl)cc2)[nH]1`?
LANA-H2B inh: inactive; rCAG RNA binder: inactive; ALR inh: 97.9; ABHD5 PLIN5 PPI: inactive; PRMT1 inh: inactive; Rtt109 Vps75: inactive

What do the screens show for `COc1ccc(NC(=O)CSc2nnc(-c3ccco3)c(-c3ccco3)n2)cc1OC`?
LANA-H2B inh: inactive; rCAG RNA binder: inactive; ALR inh: 90.4; ABHD5 PLIN5 PPI: inactive; PRMT1 inh: inactive; Rtt109 Vps75: inactive

How did CC(=O)C1=C(O)C(=O)N(c2ccc(Br)cn2)C1c1ccc(Br)cc1 (stereo not drawn) do in these assays?
LANA-H2B inh: inactive; rCAG RNA binder: inactive; ALR inh: 97.1; ABHD5 PLIN5 PPI: inactive; PRMT1 inh: inactive; Rtt109 Vps75: inactive

Results for COc1ccc(OC)c(CNc2ncc(-c3cccc([N+](=O)[O-])c3)n2C)c1 ?
LANA-H2B inh: inactive; rCAG RNA binder: inactive; ALR inh: 98; ABHD5 PLIN5 PPI: inactive; PRMT1 inh: inactive; Rtt109 Vps75: inactive

How did Oc1cccc(Nc2nc(NCC3CCCO3)c3ccccc3n2)c1 (stereo not drawn) do in these assays?
LANA-H2B inh: inactive; ALR inh: 100; ABHD5 PLIN5 PPI: inactive; Rtt109 Vps75: inconclusive

What do the screens show for `CC1(C(=O)NS(=O)(=O)c2cccc(OC(F)F)c2)CCN1C(=O)Cc1ccccc1` (stereo not drawn)?
rCAG RNA binder: inactive; ABHD5 PLIN5 PPI: inactive; PRMT1 inh: inactive

What do the screens show for `O=C(NNC(=O)C1CCCN(c2ncccn2)C1)c1ccncc1` (stereo not drawn)?
LANA-H2B inh: 12; rCAG RNA binder: inactive; ALR inh: inactive; ABHD5 PLIN5 PPI: inactive; PRMT1 inh: inactive; Rtt109 Vps75: inactive

How did Cc1sc2nc(CSc3ccc([N+](=O)[O-])cc3)[nH]c(=O)c2c1C do in these assays?
LANA-H2B inh: inactive; ALR inh: 99

How did CC(C)C[C@H]1CN(CCCC[C@@H]2CNC(=O)C(=O)N2CC2CCCCC2)C(=O)C(=O)N1CCC1CCCCC1 do in these assays?
rCAG RNA binder: inactive; ABHD5 PLIN5 PPI: inactive; PRMT1 inh: inactive

Results for O=Cc1sc(Nc2ccccc2)nc1Cl ?
LANA-H2B inh: inactive; rCAG RNA binder: inactive; ALR inh: inactive; ABHD5 PLIN5 PPI: inactive; PRMT1 inh: inactive; Rtt109 Vps75: inactive

What do the screens show for `CN1C(=O)C(O)(CC(=O)/C=C/C=C/c2ccccc2)c2ccccc21` (stereo not drawn)?
LANA-H2B inh: inactive; rCAG RNA binder: inactive; ALR inh: 89.5; ABHD5 PLIN5 PPI: inactive; PRMT1 inh: inactive; Rtt109 Vps75: inactive

Results for O=C(CCC1N=C2c3ccccc3N=C(SCc3cccc(Cl)c3)N2C1=O)NCc1ccco1 (stereo not drawn) ?
LANA-H2B inh: inactive; rCAG RNA binder: inactive; ALR inh: inactive; ABHD5 PLIN5 PPI: inactive; PRMT1 inh: inactive; Rtt109 Vps75: inactive

How did COC(=O)c1cc(C(C)c2c[nH]c3ccccc23)n2ccccc12 (stereo not drawn) do in these assays?
rCAG RNA binder: inactive; PRMT1 inh: inactive

What do the screens show for `COc1ccc(N2CCN(c3ncccc3C#N)CC2)cc1`?
LANA-H2B inh: inactive; rCAG RNA binder: inactive; ALR inh: 97.3; ABHD5 PLIN5 PPI: inactive; PRMT1 inh: inactive; Rtt109 Vps75: inactive

How did CCN(Cc1ccncc1)Cc1nc(-c2ccc(C(=O)OC)cc2)no1 do in these assays?
LANA-H2B inh: 9.6; rCAG RNA binder: inactive; ALR inh: inactive; ABHD5 PLIN5 PPI: inactive; PRMT1 inh: inactive; Rtt109 Vps75: inactive

How did CC(=O)NC(CC(C)C)C(=O)O (stereo not drawn) do in these assays?
rCAG RNA binder: inactive; ABHD5 PLIN5 PPI: inactive; PRMT1 inh: inactive; Rtt109 Vps75: inactive

What do the screens show for `COP(=O)(CC(=O)C(Cc1ccccc1)NC(=O)OC(C)(C)C)OC` (stereo not drawn)?
rCAG RNA binder: inactive; PRMT1 inh: inactive

How did C/C(=N\Nc1ccc([N+](=O)[O-])cc1)c1ccc(C#N)cc1 do in these assays?
LANA-H2B inh: inactive; rCAG RNA binder: inactive; ABHD5 PLIN5 PPI: inactive; PRMT1 inh: inactive; Rtt109 Vps75: inactive

How did S=c1nc(-c2ccccc2Cl)n(Cc2cccnc2)c2c1CCCC2 do in these assays?
LANA-H2B inh: inactive; rCAG RNA binder: inactive; ALR inh: 99; ABHD5 PLIN5 PPI: inactive; PRMT1 inh: inactive; Rtt109 Vps75: inactive
